Source: PubChem BioAssay
Hits are enriched below; roughly 2.2% of the tested compounds scored in any of these assays.
KLF5 inh = inhibitors of KLF5 expression; DLD-1 KLF5 promoter-luciferase reporter, luminescence; inhibition, % at 5 µM; actives 0.23% (n = 290,000);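 active means inhibition above a per-plate limit of that plate's mean compound inhibition plus 3 SD, cut at about 60% in these data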;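 further: 0% = DMSO wells and 100% = LY294002 at 200 µM; higher means less KLF5 promoter-driven luciferase light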
Ba/F3 V617F tox = lowers viability of Ba/F3 cells expressing EpoR and JAK2V617F | ATP luminescence | inhibition, % at 5.6 µM | actives 1.1% (n = 220,000);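 active means inhibition above the campaign mean plus 3 SD over all tested compounds, cut at about 24% in these data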;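 further: cytokine-independent growth of Ba/F3 cells driven by EpoR plus mutant JAK2; 0% = DMSO-treated cells and 100% = JAK inhibitor I control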
APP 5UTR inh = APP translation inhibition. SH-SY5Y APP 5'UTR-luciferase reporter, luminescence. inhibition, % at 2 µM. actives 0.82% (n = 190,000). AID 1285;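 active means inhibition above a set limit, derived from the sample mean plus 3 SD, cut at about 45% in these data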
IEC-6 tox-1 = kills IEC-6 intestinal cells in KLF5 counter-screen | IEC-6 cytotoxicity, luminescence viability | inhibition, % at 5 µM | actives 0.78% (n = 290,000) | AID 1825;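 further: 0% = plate median of test compound wells and 100% = cytotoxic reference compound wells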
BaF3 tox = reduces parental Ba/F3 cell viability, JAK2V617F counter-screen; inhibition, % at 5.6 µM; CellTiter-Glo ATP luminescence; actives 1.1% (n = 220,000);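 active means inhibition above a per-campaign cutoff, the mean inhibition of all tested compounds plus 3 SD, cut at about 27% in these data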;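 further: 0% = DMSO wells and 100% = JAK Inhibitor I control wells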
aSyn UTR inh = MLPCN primary screen, SNCA 5' untranslated region; actives 0.82% (n = 300,000); inhibition, % (tested at 7.5 µM); alpha-synuclein 5'UTR reporter, inhibitor activity; in the data active means inhibition above about 60%;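 further: H4 neuroglioblastoma cells stably carrying SNCA 5'UTR luciferase fusion; 0% = DMSO wells and 100% = positive control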
KLF5 confirm = confirmation of KLF5 inhibitors. DLD-1 KLF5 promoter firefly luciferase reporter, luminescence. shares compounds with KLF5 inh. actives 79% (n = 610). inhibition, % at 4 µM;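 active means inhibition above a set limit taken from the earlier primary screen, cut at about 63% in these data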;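 further: 0% = DMSO wells and 100% = LY294002 at 200 µM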
IEC-6 tox-2 = kills rat IEC-6 cells in KLF5 counter-screen; inhibition, % at 4 µM; IEC-6 rat intestinal cells, viability luminescence; shares compounds with KLF5 inh; actives 56% (n = 610); in the data active means inhibition above about 23%;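 further: cells exposed to compounds for 48 hours before viability read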
IEC-6 tox confirm = IEC-6 cytotoxicity, confirmation assay; shares compounds with IEC-6 tox-1; inhibition, % at 5 µM; actives 63% (n = 1,900); AID 1907; IEC-6 rat intestinal epithelial viability, luminescence;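 further: 0% = vehicle and 100% = reference cytotoxic drug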
An asterisk follows results filed as active; ? = inconclusive; . = no result given. Unless noted, no stated cut-off is given here; in the data, active means inhibition above about 22%; inactive means the rest.

SMILES	KLF5 inh	Ba/F3 V617F tox	APP 5UTR inh	IEC-6 tox-1	BaF3 tox	aSyn UTR inh	IEC-6 tox confirm	others
Nc1ccc(C(=O)n2c3ccccc3c3ccccc32)cc1	79*	68*	94*	83*	73*	117*	58*	KLF5 confirm=85*;IEC-6 tox-2=60*
COc1ccnc2c1c(=O)n(Cc1ccccc1Cl)c(=O)n2C	-18	.	.	-4	.	-1	.
COc1ccc(C#Cc2ccc3c(=O)c4ccccc4n(C)c3c2)cc1	-14	.	.	0	.	-53	.
COc1ccc2[nH]c3c(C)c4ccncc4c(C)c3c2c1	75*	65*	.	74*	60*	109*	58*	KLF5 confirm=77*;IEC-6 tox-2=59*
CCOC(=O)C1CCN(S(=O)(=O)c2cccc3nonc23)CC1	-9	1	-7	-2	5	15	.
Cc1cc2nnc(SCC(=O)NCc3cccs3)n2c2ccccc12	42	31*	4	34*	40*	-27	24*
COc1cc2c(c(OC)c1OC)-c1ccc(NC(=O)c3ccccc3)c(=O)cc1[C@@H](NC(C)=O)CC2	77*	.	.	87*	.	55	49*	KLF5 confirm=64*;IEC-6 tox-2=49*
CCOc1ncccc1C(=O)N1CCN(c2cccc(C)c2C)CC1	73*	81*	95*	86*	81*	-15	54*	KLF5 confirm=85*;IEC-6 tox-2=60*
CC1CCN(Cc2c(C(=O)N/N=C/c3ccccc3O)nnn2-c2nonc2N)CC1	70*	.	.	47*	.	65*	42*	KLF5 confirm=85*;IEC-6 tox-2=16
COc1cc(C(=O)N/N=C/c2sccc2C)cc(OC)c1OC	70*	80*	92*	89*	84*	114*	65*	KLF5 confirm=86*;IEC-6 tox-2=63*
CC(C)[C@H](NC(=O)[C@H](Cc1ccccc1)n1c(=O)[nH]c2ccccc2c1=O)C(=O)N1CCC[C@@H]1C(=O)O	-19	.	.	0	.	17	.
Cc1ccc2c(c1)N(C(=O)CCC(=O)NC1CCC(C)CC1)CCO2 (centres undefined)	-27	.	.	-6	.	8	.
CCOc1ncccc1C(=O)N1CCN(c2cc(Cl)ccc2C)CC1	68*	65*	91*	82*	68*	57	61*	KLF5 confirm=78*;IEC-6 tox-2=64*
CCN(CC)c1ccc(/C=N/N=C(N)N)c(O)c1	75*	78*	92*	69*	75*	87*	57*	KLF5 confirm=77*;IEC-6 tox-2=67*
Cc1onc(-c2ccccc2)c1C(=O)NC(=S)NNC(=O)c1ccc(O)cc1	4	0	18	2	7	32	.
O=C1C2C3C=CC(C3)C2C(=O)N1CCCCCCN1C(=O)C2C3C=CC(C3)C2C1=O (centres undefined)	-43	0	12	-4	7	.	.
CC(=O)Nc1ccc(S(=O)(=O)NCCC(=O)NCc2ccncc2)cc1	.	.	.	.	.	-7	.
CN1CCC(NCCC(c2ccc(F)cc2)c2ccc(Cl)cc2)CC1 (centres undefined)	-30	.	.	49*	.	22	100*
COc1ccc(Cc2nnc(SCC(=O)N(C)CC(=O)Nc3ccc(C)cc3)o2)cc1	.	.	.	.	.	16	.
O=C(NCCc1nnc2ccc(SCC(=O)N3CCCC3)nn12)c1ccc(F)cc1	-28	.	.	7	.	-40	.
CCOc1ccccc1C1CC(=O)NC2=C1C(=O)CCC2 (centres undefined)	23	-1	-4	8	5	-46	.
COc1ccc(OC)c(NS(=O)(=O)c2ccc(N3CCCC3=O)cc2)c1	83*	79*	96*	88*	81*	111*	53*	KLF5 confirm=83*;IEC-6 tox-2=62*
CCCNC(=O)COc1coc(CN2CCN(c3ccc(F)cc3)CC2)cc1=O	-35	.	.	-4	.	7	.
COc1cccc(C(NC(C)=O)c2ccc3cccnc3c2O)c1 (centres undefined)	91*	.	.	99*	.	72*	75*	KLF5 confirm=97*;IEC-6 tox-2=81*
CC(=O)NC(c1cccc([N+](=O)[O-])c1)c1ccc2cccnc2c1O (centres undefined)	62*	.	.	94*	.	123*	77*	KLF5 confirm=96*;IEC-6 tox-2=80*
SMILES	KLF5 inh	Ba/F3 V617F tox	APP 5UTR inh	IEC-6 tox-1	BaF3 tox	aSyn UTR inh	IEC-6 tox confirm	others
COc1cccc2c1O/C(=N\O)C(C(=O)Nc1ccc(C)cc1)C2 (centres undefined)	24	.	.	52*	.	-31	33*
Cc1ccc(NS(=O)(=O)c2ccc(NC(=O)c3ccccc3C(=O)O)cc2)cc1C	.	.	.	.	.	-11	.
Cc1ccc(N2C(=O)c3cccc4c(N)ccc(c34)C2=O)c2cccnc12	63*	92*	.	86*	85*	100*	74*	KLF5 confirm=90*;IEC-6 tox-2=72*
COc1ccnc(N=CNOCc2cccc(Cl)c2Cl)c1C#N	-16	-2	15	1	6	-61	.
O=C(Nc1ccc(Cl)cn1)c1cccc2c(Br)cccc12	62*	.	.	82*	.	-41	14	KLF5 confirm=-10;IEC-6 tox-2=14
CCOc1ccc(S(=O)(=O)Nc2cc(OC)ccc2OC)cc1	73*	80*	93*	90*	80*	81*	62*	KLF5 confirm=83*;IEC-6 tox-2=59*
CCN(CC)c1ccc(-c2nn3c(-c4ccccc4OC)nnc3s2)cc1	80*	93*	94*	93*	87*	83*	77*	KLF5 confirm=91*;IEC-6 tox-2=72*
CCc1ccc(NC(=O)C(=O)NCc2ccccn2)cc1	-105	-3	-10	1	-4	-144	.
CC(=O)NC(c1ccc(C)cc1)c1cc(Cl)c2cccnc2c1O (centres undefined)	64*	.	.	94*	.	?	69*	KLF5 confirm=83*;IEC-6 tox-2=69*
O=C(CCC(=O)Nc1cccnc1)Nc1cccnc1	.	.	.	.	.	-9	.
CC(=O)c1cccc(NC(=O)C(C)OC(=O)CCN=C2NS(=O)(=O)c3ccccc32)c1 (centres undefined)	.	.	.	.	.	0	.
CCOc1ccc(-c2cc(N3C(=O)Nc4ccccc4N3O)n[nH]2)cc1	69*	76*	25	70*	77*	-7	2	KLF5 confirm=2;IEC-6 tox-2=19
CC(=O)/C(C#N)=C1\NC(=O)C(Cc2ccc(C)c(Cl)c2)S1 (centres undefined)	21	2	.	72*	4	36	48*
CCOC(=O)c1ccc(NC(=O)CSc2nc(=O)n3cccc(C)c3n2)cc1	.	.	.	.	.	-11	.
O=C(CCn1c(=O)oc2ccccc21)N1CCN(c2ccccc2Cl)CC1	32	13	-3	23*	16	-18	40*
Cn1c2c(c(=O)n(C)c1=O)C(C(F)(F)F)(C(F)(F)F)N=C(c1ccc(Cl)cc1)N2	81*	95*	51*	37*	86*	99*	92*	KLF5 confirm=84*;IEC-6 tox-2=57*
COc1ccc(S(=O)(=O)NCc2ccccn2)cc1NC(=O)c1ccccc1F	64*	.	.	76*	.	52	52*	KLF5 confirm=81*;IEC-6 tox-2=53*
CCc1ccc(/C(C)=N/NC(=O)c2ccccn2)cc1	-5	-4	13	0	6	-35	.
C/C(=N\NC(=O)c1c(Cl)c(C)nn1C)c1ccc(NC(=O)C2CCC2)cc1	65*	.	.	73*	.	44	52*	KLF5 confirm=83*;IEC-6 tox-2=60*
CCOC(=O)c1[nH]c(C)c(C(=O)N2CCc3ccccc32)c1C	77*	81*	96*	92*	85*	90*	55*	KLF5 confirm=80*;IEC-6 tox-2=62*
CC(=O)Nc1ccc(S(=O)(=O)NCCC(=O)Nc2ccc(C)c(F)c2)cc1	1	.	.	-9	.	5	.
O=C(Nc1ncccc1O)c1ccc2c(c1)OCCO2	.	.	.	.	.	-222	.
